TrxR1 inh = rat TrxR1 inhibition; recombinant rTrxR1, NADPH fluorescence consumption, selenite substrate; Potency, µM (titrated, usually from 114 µM), most hits filed as inhibitors; actives 1% (n = 390,000); O89049; note: nearly all actives have a fitted effect of over 65% in size
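Rat TrxR1 (90 nM in the dispensed reagent) was pre-reduced with 400 uM NADPH for 5 min at room temperature, then incubated with compound for 15 min. After 400 uM selenite was added, NADPH fluorescence (Ex 340/Em 450 nm) was followed for 8 min.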
GLS inhibitor = glutaminase GLS (human) inhibition. AID 624170. O94925. GLS enzymatic activity, qHTS titration. actives 0.21% (n = 410,000). Potency, µM (doses to about 45.5 µM), hits mostly inhibitors
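Read-out is an Amplex red fluorescence increase coupled through glutamate oxidase and HRP, measured before and after 30 min room-temperature incubation. hKGA is in 45 mM KH2PO4 (pH 8.2) with 0.02% Tween-20; glutamine added as 1mM solution.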
mIDH1 inhibitor = human IDH1 R132H inhibition | AID 602179 | actives 0.093% (n = 390,000) | IDH1-R132H enzyme, NADPH consumption, diaphorase/resazurin fluorescence | Potency, µM (highest dose often 76.6 µM), actives largely listed as inhibitors | O75874; note: nearly all actives have a fitted effect of over 65% in size
Target sequence (O75874 whole entry R132H, stated change not applied): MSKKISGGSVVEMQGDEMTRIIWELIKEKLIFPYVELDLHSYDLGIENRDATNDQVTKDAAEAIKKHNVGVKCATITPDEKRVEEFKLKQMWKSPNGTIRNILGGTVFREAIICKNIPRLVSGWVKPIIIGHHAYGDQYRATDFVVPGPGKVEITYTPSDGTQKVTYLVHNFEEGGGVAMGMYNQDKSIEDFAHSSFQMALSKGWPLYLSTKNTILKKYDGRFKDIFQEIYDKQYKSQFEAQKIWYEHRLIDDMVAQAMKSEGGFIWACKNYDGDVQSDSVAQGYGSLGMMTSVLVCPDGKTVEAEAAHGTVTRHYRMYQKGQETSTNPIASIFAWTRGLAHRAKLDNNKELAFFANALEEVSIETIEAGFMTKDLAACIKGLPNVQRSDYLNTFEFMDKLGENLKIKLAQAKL
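IDH1-R132H (0.5 ug/mL dispensed) in pH 7.5 Tris buffer was preincubated 30 min with compound, then given a substrate mix of 0.016 mM NADPH and 2 mM alpha-KG for 80 min at room temperature; remaining NADPH was read by diaphorase/resazurin fluorescence.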
TrxR1 substrate = is turned over as a substrate by rat TrxR1 | O89049 | purified TrxR1 substrate turnover, NADPH consumption readout | Potency, µM (titrated, usually from 114 µM) | actives 0.01% (n = 390,000) | AID 588456; note: nearly all actives have a fitted effect of over 50% in size
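Rat TrxR1, dispensed at 90 nM, was prereduced with 400 uM NADPH (final) for 5 min at ~22 deg C, then incubated with compound 15 min before 400 uM selenite. A first-read NADPH fluorescence drop versus no-compound background flagged substrates.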
Numbers stand for hits; – = inactive; ? = inconclusive; · = no result shown; ! = not confirmed by another sample. In the library only some 1.2% were active in any assay of this set; here they are far more common. Calls come from the whole dose curve; as a rule, active = well fitted curve in the direction sought with a large enough effect; inconclusive = small, poorly fitted or top-dose-only effect, or another doubt; inactive = no such curve, though single readings can be large; an effect the other way counts as inactive or inconclusive.

SMILES | TrxR1 inh | GLS inhibitor | mIDH1 inhibitor | TrxR1 substrate
CC(=O)C[C@H]1[C@H](O[C@H]2[C@H](OC(C)C(=O)N[C@@H](C)C(=O)N[C@H](CCC(=O)N[C@@H](CCCCN)C(=O)N[C@H](C)C(=O)O)C(N)=O)[C@@H](NC(=O)O)C(O)O[C@@H]2CO)O[C@H](CO)[C@@H](O)[C@@H]1O (stereo partly drawn) | · | – | · | ·
N#Cc1ccc(-c2ccc(C3Nc4ccccc4C(=O)N3O)o2)cc1 (stereo not drawn) | 7.08µM | – | · | –
N#CC1(NC(=O)COC(=O)c2cc(O)c3ccccc3c2O)CCCCC1 | 28µM | ? | – | –
Cc1cc2ccccc2n1CCNC(=O)c1ccc(Br)o1 | 10µM | – | – | –
NNc1ccc([N+](=O)[O-])c2[nH][nH]c(=O)c12 | · | 7.9µM | – | ·
CCCC(=O)N1c2nc(C(C)C)nn2C2(CCCCC2)[C@@H]2CCCC[C@@H]21 | – | – | – | –
N#Cc1c(NC(=O)c2cccc(S(=O)(=O)Nc3ccc(C(=O)O)cc3)c2)sc2c1CCCC2 | – | – | – | –
N#Cc1nc(COc2ccccc2Cl)oc1NCc1ccc(F)cc1 | – | – | – | –
O=C(O)c1cc(NCc2cc(O)ccc2O)ccc1O | 39.8µM | · | · | –
O=C(O)c1cc(Nc2cc(Cl)c3nonc3c2[N+](=O)[O-])ccc1O | 1.78µM | – | – | –
O=C(O)C(C(=O)/C=C/c1ccco1)=C1SCCS1 | 25.1µM | ? | – | –
CC(=O)Nc1cc(O)c2nonc2c1O | 5.62µM | · | · | 3.16µM
Cn1cc(/C=C/c2ccc3ccccc3n2)c2ccccc21 | – | · | · | –
COc1ccc(-c2cc(C(F)(F)F)nc(N)n2)cc1 | – | – | – | –
O=c1oc2ccccc2c2oc3cc(O)c(O)cc3c12 | – | 2.82µM | – | –
Cc1ccc(S(=O)(=O)N(CC(=O)NCc2ccco2)C2CCCCC2)cc1 | – | – | – | –
c1cnc2cc3c(cc2n1)C1CNCC3C1 | · | – | · | ·
COc1cc(C2CC(c3cccs3)=NN2C(=O)CCl)ccc1OC(F)F (stereo not drawn) | 7.94µM | – | – | –
O=C(C1COc2ccccc2O1)N1CCN(c2ccc(F)cc2)CC1 (stereo not drawn) | – | – | – | –
COc1ccc(-c2cc(C(F)(F)F)n3nc(C(=O)Nc4cccc(C(F)(F)F)c4)c(Br)c3n2)cc1 | – | – | – | –
O=C(Nc1cc(OC(=O)C(F)(F)F)c2nonc2c1OC(=O)C(F)(F)F)C(F)(F)F | ? | · | · | –
Cc1ccc(C2C(C#N)=C3N=C(N)c4ccccc4N3C3=C2C(=O)CCC3)cc1 (stereo not drawn) | – | – | – | –
CCS(=O)(=O)c1ncc(Cl)c(C(=O)NCc2ccc(OC)cc2)n1 | ? | – | – | –
Cc1ccc(NCCC(=O)c2cccs2)cc1C | 4.47µM | – | – | –
COC(=O)C(CC(C)C)N1CCC(=O)c2ccccc2S1(=O)=O (stereo not drawn) | – | – | – | –
SMILES | TrxR1 inh | GLS inhibitor | mIDH1 inhibitor | TrxR1 substrate
CCC(c1ccc(O)c(O)c1)C(CC)c1ccc(O)c(O)c1 (stereo not drawn) | 7.94µM | ? | – | –
CC1(C)CC(=O)C(C(C2=C(O)CC(C)(C)CC2=O)c2cccs2)C(=O)C1 (stereo not drawn) | 6.31µM | – | – | –
Cc1ccc2nc3n(c2c1)CCCN3 | – | – | – | –
O=C(COC(=O)c1ccc(-c2ccc([N+](=O)[O-])cc2)o1)NC(=O)NC1CCCCC1 | – | – | – | –
CC(C)(C)C(=O)NC(=S)Nc1ccc(S(=O)(=O)Nc2nccs2)cc1 | – | – | – | –
CN1CCN(c2ccnc(N(C)CCCCCCN)n2)CC1 | – | · | · | –
Cc1ccccc1C(=O)Nc1nnc(S(=O)(=O)N(C)Cc2ccccc2)s1 | – | – | – | –
CCCCCCCN(C(=O)CCl)c1ccccc1C | 79.4µM | – | – | –
CN1CCc2[nH]c3ccc(Cl)cc3c2C1 | – | · | · | –
O=C1CC(NC2CCN(C(=O)c3cccc(F)c3)CC2)C(=O)N1 (stereo not drawn) | – | 11.2µM | – | –
COc1cc(NC(=O)CN(c2ccc(C)cc2)S(=O)(=O)c2cccc3nonc23)cc(OC)c1 | – | – | – | –
O=C(N/N=C/c1ccc([N+](=O)[O-])o1)c1ccc(O)cc1 | 20µM | – | – | –
Cc1csc2nc(COC(=O)c3ccc(Cl)c([N+](=O)[O-])c3)cc(=O)n12 | – | – | – | –
COC1=CC(=O)c2ccccc2C1=O | ? | – | – | –
CS(=O)(=O)c1nc(-c2ccc(F)cc2)cc(C(F)(F)F)n1 | 18µM | – | – | –
CC1(C)S[C@@H]2[C@H](NC(=O)[C@H](N)c3ccccc3)C(=O)N2[C@H]1C(=O)O | – | 10µM | – | –
CCc1ccc(CNc2ccc(O)cc2)cc1 | ? | – | – | –
COC(=O)CCS(=O)(=O)c1nc(-c2ccccc2)cc(C(F)(F)F)n1 | 17.8µM | – | – | –
CCc1c(C)c2ccc(O)c(CN3CCCC3)c2oc1=O | 22µM | – | – | –
COc1ccc(Cl)cc1CNC[C@H]1O[C@@H](n2cnc3c(=O)[nH]c(N)nc32)[C@H](O)[C@@H]1O | · | – | · | ·
CCc1ccccc1OCC(=O)Nc1ccc(S(=O)(=O)Nc2nc(C)cc(C)n2)cc1 | – | – | – | –
O=C(C=C1SCCS1)/C=C/c1ccco1 | 39.8µM | – | – | –
CCc1nnc(NS(=O)(=O)c2ccc(NC(=S)NC(=O)c3ccc(OC)cc3)cc2)s1 | 11.2µM | – | – | –
COc1cccc(NC(=O)CN(C)CC(=O)c2c(C)[nH]c3ccccc23)c1 | 79.4µM | – | – | –
